Most compounds without a hit are left out; they make up all but 3.4% or so of the library.
AI-2 QS mod: Vibrio harveyi AI-2 quorum sensing modulation. Vibrio harveyi JMH597 AI-2 luminescence/OD600 ratio, 9 h; stronger effect = lower value; strain lacks LuxN and CqsS sensors; 0 = neutral-control median. activity change, % at 7.5 µM. 0.4% of 300,000 active. AID 2094; in the data active = activity change below about -75%, passing the limit was not always enough; inconclusive = no clear call, values can overlap the other calls;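 also: luminescence divided by OD600 gain over 9 h not by final OD600 alone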
HSP90 inh: inhibitors of HSP90 luciferase refolding in rabbit reticulocyte lysate; luciferase refolding luminescence, 3 h; inhibition, % at 5.6 µM; 0.91% of 290,000 active; AID 1789;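 active = inhibition above the screen-wide mean plus 3 SD, computed separately per campaign, cut at about 16% in these data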;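 also: inhibitors lower the luminescence because luciferase stays unfolded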
HSF1 inh: HSF1 inhibition; NIH3T3-HGL HSE-luciferase, MG132-induced, luminescence 8 h; stronger effect = lower value; activity change, negative = inhibition, % at 7.5 µM (by protocol); 0.77% of 300,000 active;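 active = more than half of replicate wells show activity change below -50%, luminescence cut by over half; inconclusive = some wells, but at most half, below -50%; inactive = no replicate well below -50%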;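 also: luciferase reports HSF-1 transcriptional activity via heat shock element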
FXN GAA850 act: activators of GAA850 frataxin (FXN) promoter | HEK293 lucGAA850 FXN promoter luciferase reporter, 24 h; percent of 10 µM SAHA response | activation, % at 6 µM | 0.56% of 360,000 active | AID 540364;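 active = activation above the average of all compounds screened plus 3 SD, cutoff fixed separately per campaign, cut at about 7.5% in these data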
SMARCA2 activ: activators of SMARCA2 function; 1% of 370,000 active; activation, % at 9.1 µM; MG213 cells, MMTV-luciferase reporter, dexamethasone, overnight; in the data active = activation above about 7.8%
PG9 Ab binder: binds the HIV-1 gp120 antibody PG9. TR-FRET gp120-PG9 antibody binding. inhibition, % at 6.7 µM. 0.43% of 360,000 active. AID 624416; in the data active = inhibition above about 8.5%
HSP90 confirm: HSP90 inhibition, confirmation assay; shares compounds with HSP90 inh; rabbit reticulocyte lysate, luciferase refolding luminescence, 3 h; inhibition, % at 5.9 µM; AID 1846; 64% of 2,300 active; in the data active = inhibition above about 18%
luciferase ctr: firefly luciferase inhibition, HSP90 counter-screen; shares compounds with HSP90 inh; purified native firefly luciferase, luminescence; 48% of 2,300 active; inhibition, % at 5.9 µM;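 active = inhibition above the mean inhibition of all tested sample wells plus 3 SD, cut at about 10% in these data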
Target sequence (P08659 whole entry, looked up): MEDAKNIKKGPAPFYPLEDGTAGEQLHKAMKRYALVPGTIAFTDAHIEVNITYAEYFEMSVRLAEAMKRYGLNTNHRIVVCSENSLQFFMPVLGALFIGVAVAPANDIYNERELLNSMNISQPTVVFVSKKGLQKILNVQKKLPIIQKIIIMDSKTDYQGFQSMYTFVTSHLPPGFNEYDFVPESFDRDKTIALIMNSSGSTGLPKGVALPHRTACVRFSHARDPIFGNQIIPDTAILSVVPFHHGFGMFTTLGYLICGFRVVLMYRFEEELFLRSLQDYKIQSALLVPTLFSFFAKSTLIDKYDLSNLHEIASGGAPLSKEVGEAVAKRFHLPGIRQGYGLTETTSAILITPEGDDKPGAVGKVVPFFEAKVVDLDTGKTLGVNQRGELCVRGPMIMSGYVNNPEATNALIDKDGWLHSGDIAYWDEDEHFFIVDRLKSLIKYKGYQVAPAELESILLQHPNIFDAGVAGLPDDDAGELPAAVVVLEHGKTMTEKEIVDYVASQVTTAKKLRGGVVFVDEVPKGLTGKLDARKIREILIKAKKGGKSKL
Large screens that a line does not name were inactive (follow-up assays come after a bar, where shown).

Cc1ccccc1-n1c(O)c(/C=N/NC(=O)c2ccccc2O)c(=O)[nH]c1=S	HSP90 inh 21.3, HSF1 inh -54.9 | HSP90 confirm 51.7 | luciferase ctr 48.5
Cc1ccc2c(c1)C1CN(C)CCC1N2C(=O)Nc1cccc(C(F)(F)F)c1 (configuration not stated)	HSF1 inh -70.4
COc1ccccc1-n1c(-c2cccs2)nc2ccccc2c1=O	HSP90 inh 17.3 | HSP90 confirm inactive | luciferase ctr inactive
CN1CCN2c3ccc(N)cc3CC3(C(=O)NC(=O)NC3=O)C2C1 (configuration not stated)	HSP90 inh 20.2 | HSP90 confirm inactive | luciferase ctr inactive
CC(C)(C)c1ccc(O)c(N=Cc2c(O)ccc3ccccc23)c1	HSP90 inh 29.8 | HSP90 confirm 30.2 | luciferase ctr inactive
C=C1C(=O)O[C@@H]2C[C@@H](C)[C@@H]3C=CC(=O)[C@@]3(C)[C@@H](OC(=O)CC(=O)O[C@H]3[C@@H]4C(=C)C(=O)O[C@@H]4C[C@@H](C)[C@@H]4C=CC(=O)[C@]43C)[C@H]12	HSF1 inh -95.7 (no result: HSP90 inh)
CC12CCC3C(CC=C4CC5(CCC43C)OCCO5)C1CCC2=O (configuration not stated)	HSF1 inh -73.5
CC(C)CCP(=O)(O)O	none (no result: AI-2 QS mod, HSP90 inh, HSF1 inh, FXN GAA850 act, PG9 Ab binder)
CC1(C)C[C@H]2C=C(C=O)[C@]3(C=O)C[C@]3(C)[C@H]2C1	HSF1 inh -75.7
COc1ccc(NC(=O)c2cn(CCC#N)nc2-c2cccc([N+](=O)[O-])c2)cc1	none (no result: HSF1 inh)
COc1ccccc1-n1c(-c2ccccc2)nc2ccccc2c1=O	none
c1ccc(CN2CCN(Cc3ccc4ccccc4c3)CC2)cc1	HSP90 inh 16.9
C[C@]12CCC3C(CC[C@H]4C[C@@H](O)CC[C@]34C)[C@H]1C=CC2=O (some centres not stated)	FXN GAA850 act 9.4 (no result: AI-2 QS mod, HSP90 inh, HSF1 inh)
C[C@]12CC[C@H](OS(=O)(=O)O)CC1=CC[C@@H]1[C@@H]2CC[C@]2(C)C(=O)CC[C@@H]12	none (no result: HSP90 inh)
COc1ccc(-c2n(-c3ccccn3)c3ccccc3[n+]2-c2ccccn2)cc1	none
Clc1cc(Cl)cc(CN2Cc3ccccc3-n3nncc3C2)c1	none (no result: AI-2 QS mod, HSP90 inh, HSF1 inh, FXN GAA850 act, PG9 Ab binder)
Cc1ccsc1/C=C1\C(=O)NC(=S)N(C)C1=O	HSF1 inh -66.8
O=C(C1CCCO1)N1CCC2(CC1)OCCO2 (configuration not stated)	HSF1 inh -90.0
CCCC[N+]12CCC(CC1)C(C(O)(c1ccccc1)c1ccccc1)C2 (configuration not stated)	HSF1 inh -65.3
Cc1cc(C)nc(-n2c(C)nc3cc(Cl)ccc3c2=O)c1	HSF1 inh -77.9
CC(=O)Cc1c[nH]c2ccccc12	HSF1 inh -90.8 (no result: FXN GAA850 act, SMARCA2 activ, PG9 Ab binder)
CC(C)(O)/C=C/C(=O)C(C)(O)C1C(O)CC2(C)C3CC=C4C(C=C(O)C(=O)C4(C)C)C3(C)C(=O)CC12C (configuration not stated)	HSF1 inh 69.1 (no result: AI-2 QS mod, HSP90 inh)
CCCCn1nnnc1C(c1ccnc2ccccc12)N1CCC2(CC1)C(=O)NCN2c1ccccc1 (configuration not stated)	none (no result: AI-2 QS mod, HSP90 inh, HSF1 inh, FXN GAA850 act)
CC(C)[C@]12O[C@H]1[C@@H]1O[C@]13[C@]1(O[C@H]1C[C@H]1C4=C(CC[C@@]13C)C(=O)OC4)[C@@H]2O	HSF1 inh -67.8 (no result: FXN GAA850 act, SMARCA2 activ, PG9 Ab binder)
CCCCC1C(=O)NC(=S)NC1=O	HSF1 inh -66.7 (no result: FXN GAA850 act, SMARCA2 activ, PG9 Ab binder)
CC1=C(C)CC2(C(=O)NC(=S)NC2=O)C(C)C1 (configuration not stated)	none (no result: AI-2 QS mod, HSP90 inh)
c1ccc(-c2nc3ccccc3nc2-c2ccc(CN3CCC(n4nnc5ccccc54)CC3)cc2)cc1	none (no result: AI-2 QS mod, HSP90 inh, HSF1 inh, FXN GAA850 act)
Cc1nc2c(=O)n(C)c(=O)nc-2n(C)n1	AI-2 QS mod -95.3, HSP90 inh 77.8, HSF1 inh -93.9 | HSP90 confirm 79.9 | luciferase ctr 83.5
CCN1C(=O)/C(=C/c2ccc3c(c2)CCN3CCCCl)C(=O)NC1=S	none
O=S(=O)(O)C(=Cc1ccccc1)c1ccccc1 (tested in a mixture with another compound)	none (no result: AI-2 QS mod, HSP90 inh, HSF1 inh)
CN1CCC2(CC1)c1ccccc1-c1ccccc12	none (no result: AI-2 QS mod, HSP90 inh, HSF1 inh)
C=C1C(=O)O[C@H]2C[C@@H](C)[C@@H]3C=CC(=O)[C@@]3(C)C[C@H]12	HSF1 inh -63.9 (no result: HSP90 inh, FXN GAA850 act)
CS(=O)(=O)NCc1nnc2n1-c1ccc(Cl)cc1C(c1ccccc1)=NC2	none
O=c1[nH]oc2c1CCNC2	none (no result: AI-2 QS mod, HSP90 inh, HSF1 inh)
COc1ccc([C@@H]2C[C@H]3[C@@H](CN2)CON3C)cc1	none (no result: AI-2 QS mod, HSP90 inh, HSF1 inh, FXN GAA850 act, PG9 Ab binder)
CCOP(=S)(NN(Cc1ccccc1)C(=O)c1ccccc1)OCC	HSP90 inh 42.3 | HSP90 confirm inactive | luciferase ctr inactive
CC1Oc2cc3c(-c4c(O)cc(O)c5c(O)c6c(cc45)OC(C)C(C)C6=O)c(O)cc(O)c3c(O)c2C(=O)C1C (configuration not stated)	AI-2 QS mod -88.5 (no result: SMARCA2 activ, PG9 Ab binder)
CC(NC(=O)OCc1ccccc1)[P+](=O)O (configuration not stated)	none (no result: AI-2 QS mod, HSP90 inh, HSF1 inh, FXN GAA850 act, PG9 Ab binder)
O=C1NC(=S)N(C2CC2)C(=O)/C1=C/c1ccc2c(c1)CCN2CCCCl	HSF1 inh -78.9
C=C1C(=O)OC2CC(C)C3C=CC(=O)C3(C)C(O)C12 (configuration not stated)	none (no result: AI-2 QS mod, HSP90 inh, HSF1 inh, SMARCA2 activ, PG9 Ab binder)
Fc1cccc(-c2ccc3c(c2)CN(c2cccc(Cl)c2)Cc2cnnn2-3)c1	none (no result: AI-2 QS mod, HSP90 inh, HSF1 inh, FXN GAA850 act)
CCOC(=O)[C@]12Cc3ccccc3[C@H]1N(Cc1ccccc1)C(=O)c1cc(F)c(F)cc12	none (no result: AI-2 QS mod, HSP90 inh, HSF1 inh, FXN GAA850 act)
CN1C(=O)/C(=C/c2ccc(Cl)s2)C(=O)NC1=S	none
CN(C)Cc1c[nH]c2ccccc12	none (no result: AI-2 QS mod, HSP90 inh, HSF1 inh)
COc1ccc(Oc2cc(NC(=O)c3nn(C)cc3[N+](=O)[O-])cc([N+](=O)[O-])c2)cc1	HSF1 inh -53.8
O=C(C1CCC(=O)N1C1CCCC1)N1CCC2(CC1)OCCO2 (configuration not stated)	none
O=C1C(=O)c2ccccc2-c2ccccc21	AI-2 QS mod inconclusive, HSF1 inh -94.3
CSCc1nnc2n1-c1ccc(Cl)cc1C(c1ccccc1)=NC2	HSF1 inh -86.6
COC(=O)C1CN(C#N)N(c2ccc(Cl)cc2)C12c1ccccc1-c1ccccc12 (configuration not stated)	HSF1 inh -95.2 (no result: SMARCA2 activ, PG9 Ab binder)
CC1(O)CCN2C(=O)CCc3cccc1c32 (configuration not stated)	none (no result: AI-2 QS mod, HSP90 inh, HSF1 inh)
CCOP(=O)(OCC)C(Cc1ccccc1)NC(C)=O (configuration not stated)	none
CC1([N+](=O)[O-])COP(=O)(NC2CCCC2)OC1 (configuration not stated)	none (no result: AI-2 QS mod, HSP90 inh, HSF1 inh)

Screens as filed in PubChem BioAssay.
